Source: PubChem BioAssay (NCI)
About 83,000 compounds went through this panel and 20% of them were active in at least one assay; those are over-represented in the sample as a whole.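 Treatment: one concentration, 48 hours, 96-well format. Scoring: percent growth, with anything below 10 considered active.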 A number with no mark means an inactive call. Active and inactive are the calls of the source.

These compounds were tested on OVCAR-3 ovarian (assay: NCI-60 one-dose screen, 48 h (100 = growth as untreated, 0 = no growth, -100 = all killed)). Conditions: 10 µM unless noted.
With Nc1cc2ccccc2c(=O)n1NC(=O)c1ccccc1 the growth was 70.6%.
Cn1cc(-c2cc(N)n3nc(-c4c[nH]c5ccccc45)cc3n2)c2cc(Cl)ccc21 was tested, and the growth was -52.5% (active).
Work on O=C(NC(=S)N1CCN(c2ncnc3c2cnn3-c2ccccc2)CC1)c1ccc(Br)cc1 yielded a growth of 89.6%.
With O=C(N/N=C/c1ccc(B(O)O)s1)c1[nH]c2ccc(Br)cc2c1-c1ccccc1 the growth was -47.1% (active).

Each compound was assayed on HS 578T breast in the same assay as above. Conditions: 10 µM unless noted.
Compound CCCCNc1ccc2c3c(cccc13)C(=O)N(c1cccc(-c3nn(-c4ccccc4)cc3-c3nc4ccccc4s3)c1)C2=O has a growth of 110%.
Compound COc1ccc(-c2cc(-c3cc(OC)c(OC)c(OC)c3)[nH]c(=O)c2C#N)cc1 has a growth of 24.2%.
COc1cc(C2CC(c3ccc(Cl)cc3)=Nc3c(N)nc(N)nc3N2)ccc1Oc1nc(Nc2ccc(F)cc2)nc(N(C)C)n1 (stereo not drawn) was tested, and the growth was 54%.
O=C(O)CC1S/C(=N/N=C/c2nc3ccccc3s2)NC1=O (stereo not drawn) was tested, and the growth was 90.9%.
Cc1ccc(S(=O)(=O)N(CCn2ccnc2[N+](=O)[O-])CCn2ccnc2[N+](=O)[O-])cc1 showed a growth of 103%.
For N#CCc1nnc(NC(=O)c2ccc(-n3c(=O)[nH]c4ccccc4c3=O)cc2)s1, the growth was 87.9%.
In the case of O=C(N/N=C/c1ccc(Br)o1)c1[nH]c2ccc(Br)cc2c1-c1ccccc1, the growth is reported as -4.62% (active).
Compound COc1ccc(N=Nc2c(N)nn3c(-c4ccc([N+](=O)[O-])cc4)ccnc23)cc1 has a growth of 89%.
For Cn1cc(-c2cc(N)n3nc(-c4c[nH]c5ccc(Cl)cc45)cc3n2)c2cc(Br)cnc21, the growth was -16.2% (active).
